Reference: PubChem BioAssay AID504333 (National Center for Advancing Translational Sciences (NCATS), 2011)
About 16,000 (4.4%) of roughly 360,000 compounds were called active. Roughly 9% stayed inconclusive and do not appear here. The entries come from a sample that favours actives as a whole. A call without a number means that no potency is given here. Unmarked numbers belong to inactive results. Calls come from the whole dose curve; as a rule, active = well fitted inhibition curve with a large enough effect; inconclusive = small, poorly fitted or top-dose-only effect; inactive = no such curve, though single readings can be large or run the other way.

Each compound was assayed against Bromodomain adjacent to zinc finger domain protein 2B (Homo sapiens) (UniProt Q9UIF8) (assay: qHTS Assay for Inhibitors of BAZ2B). Settings: AlphaScreen BAZ2B-H3K14Ac peptide displacement; series mostly up to 114 µM.
Description: BAZ2B (bromodomain adjacent to zinc finger domain, 2B) belongs to a family of ubiquitously expressed bromodomain containing proteins, which biological function has not yet been elucidated. […] The interaction of BAZ2B with ISWI mediated by the BAZ1 motif has recently been described. […] The protocol is based on the AlphaScreen (PerkinElmer) displacement assay developed by NCGC [5], but uses the peptide ligand Biot-H3K14Ac, a high affinity binding partner for BAZ2B, in an AlphaScreen format. Although AlphaScreen has significant advantages with its utility in a variety of epigenetic target assays, the primary screening data provided in this deposition should be used with caution due to the prevalence of screening artifacts. The top compound concentration tested was 110uM in this assay, which increases number of actives and potential artifacts. An AlphaScreen counterscreen is highly recommended to be run against any putative actives to eliminate non-specific artifacts. Alternatively, one can use other AlphaScreen assays in PubChem to filter out promiscuous hits. Eberharter, A. et al. ACF1 improves the effectiveness of nucleosome mobilization by ISWI through PHD-histone contacts. The EMBO journal 23, 4029-4039. 2004. PMID: 15457208 [2] Jones, M.H. et al. A novel family of bromodomain genes. Genomics 63, 40-45. 2000. PMID: 10662543 [3] Yasgar, et al. Compound Management for Quantitative High-Throughput Screening. JALA. 2008 Apr;13(2):79-89. PMID: 18496600 [4] Inglese, et al. Quantitative high-throughput screening: a titration-based approach that efficiently identifies biological activities in large chemical libraries. Proc Natl Acad Sci. 1;103(31):11473-8. 2006. PMID: 16864780 [5] Quinn et al. A chemiluminescence-based method for identification of histone lysine methyltransferase inhibitors. Mol Biosyst 6(5): 782-8. 2010. PMID: 20567762 [6] Baell,Holloway. New substructure filters for removal of pan assay interference compounds (PAINS) from screening libraries and for their exclusion in bioassays. J Med Chem. 53(7):2719-40. 2010. PMID: 20131845 NIH Molecular Libraries Probe Production Network [MLPCN] NIH Chemical Genomics Center [NCGC] Structural Genomics Consortium (SGC) NIH Grant: 5U54 MH084681-02
To each well of a 1,536w plate, 2ul of BAZ2B protein (final 50nM) and 1ul biotinylated histone peptide acetylated at Lys14 [b-H3(5-23)K14Ac] (final 50nM) were added in 1x PBS buffer, pH 7.4, containing 0.01% Tween-20, using a nanoliter dispenser. Formation of a protein-peptide complex proceeded at room temperature for 30 min. A Kalypsys pin-tool was employed to transfer 23 nL of library compound solution in DMSO to each well. Following a 30 min incubation of the protein-peptide complex with compounds at room temperature, a mixture of 40 ug/mL each streptavidin-coated donor and nickel chelate acceptor AlphaScreen beads (final 10 ug/mL) were added in a 1ul dispense for a final volume of 4ul. A brief centrifugation followed (1000rpm, 1 min) and were then incubated protected from the light for 20 min at room temperature. Plates were read on an EnVision multilabel plate reader using the 1,536 plate HTS AlphaScreen aperture (excitation time 80 ms, measurement time 240 ms).
Note: nearly all actives have a fitted effect of over 60% in size.
Potency is the fitted concentration of half-maximal effect.

Chain of Bromodomain adjacent to zinc finger domain protein 2B (Homo sapiens) (Q9UIF8 whole entry, looked up, the tested form may be a part): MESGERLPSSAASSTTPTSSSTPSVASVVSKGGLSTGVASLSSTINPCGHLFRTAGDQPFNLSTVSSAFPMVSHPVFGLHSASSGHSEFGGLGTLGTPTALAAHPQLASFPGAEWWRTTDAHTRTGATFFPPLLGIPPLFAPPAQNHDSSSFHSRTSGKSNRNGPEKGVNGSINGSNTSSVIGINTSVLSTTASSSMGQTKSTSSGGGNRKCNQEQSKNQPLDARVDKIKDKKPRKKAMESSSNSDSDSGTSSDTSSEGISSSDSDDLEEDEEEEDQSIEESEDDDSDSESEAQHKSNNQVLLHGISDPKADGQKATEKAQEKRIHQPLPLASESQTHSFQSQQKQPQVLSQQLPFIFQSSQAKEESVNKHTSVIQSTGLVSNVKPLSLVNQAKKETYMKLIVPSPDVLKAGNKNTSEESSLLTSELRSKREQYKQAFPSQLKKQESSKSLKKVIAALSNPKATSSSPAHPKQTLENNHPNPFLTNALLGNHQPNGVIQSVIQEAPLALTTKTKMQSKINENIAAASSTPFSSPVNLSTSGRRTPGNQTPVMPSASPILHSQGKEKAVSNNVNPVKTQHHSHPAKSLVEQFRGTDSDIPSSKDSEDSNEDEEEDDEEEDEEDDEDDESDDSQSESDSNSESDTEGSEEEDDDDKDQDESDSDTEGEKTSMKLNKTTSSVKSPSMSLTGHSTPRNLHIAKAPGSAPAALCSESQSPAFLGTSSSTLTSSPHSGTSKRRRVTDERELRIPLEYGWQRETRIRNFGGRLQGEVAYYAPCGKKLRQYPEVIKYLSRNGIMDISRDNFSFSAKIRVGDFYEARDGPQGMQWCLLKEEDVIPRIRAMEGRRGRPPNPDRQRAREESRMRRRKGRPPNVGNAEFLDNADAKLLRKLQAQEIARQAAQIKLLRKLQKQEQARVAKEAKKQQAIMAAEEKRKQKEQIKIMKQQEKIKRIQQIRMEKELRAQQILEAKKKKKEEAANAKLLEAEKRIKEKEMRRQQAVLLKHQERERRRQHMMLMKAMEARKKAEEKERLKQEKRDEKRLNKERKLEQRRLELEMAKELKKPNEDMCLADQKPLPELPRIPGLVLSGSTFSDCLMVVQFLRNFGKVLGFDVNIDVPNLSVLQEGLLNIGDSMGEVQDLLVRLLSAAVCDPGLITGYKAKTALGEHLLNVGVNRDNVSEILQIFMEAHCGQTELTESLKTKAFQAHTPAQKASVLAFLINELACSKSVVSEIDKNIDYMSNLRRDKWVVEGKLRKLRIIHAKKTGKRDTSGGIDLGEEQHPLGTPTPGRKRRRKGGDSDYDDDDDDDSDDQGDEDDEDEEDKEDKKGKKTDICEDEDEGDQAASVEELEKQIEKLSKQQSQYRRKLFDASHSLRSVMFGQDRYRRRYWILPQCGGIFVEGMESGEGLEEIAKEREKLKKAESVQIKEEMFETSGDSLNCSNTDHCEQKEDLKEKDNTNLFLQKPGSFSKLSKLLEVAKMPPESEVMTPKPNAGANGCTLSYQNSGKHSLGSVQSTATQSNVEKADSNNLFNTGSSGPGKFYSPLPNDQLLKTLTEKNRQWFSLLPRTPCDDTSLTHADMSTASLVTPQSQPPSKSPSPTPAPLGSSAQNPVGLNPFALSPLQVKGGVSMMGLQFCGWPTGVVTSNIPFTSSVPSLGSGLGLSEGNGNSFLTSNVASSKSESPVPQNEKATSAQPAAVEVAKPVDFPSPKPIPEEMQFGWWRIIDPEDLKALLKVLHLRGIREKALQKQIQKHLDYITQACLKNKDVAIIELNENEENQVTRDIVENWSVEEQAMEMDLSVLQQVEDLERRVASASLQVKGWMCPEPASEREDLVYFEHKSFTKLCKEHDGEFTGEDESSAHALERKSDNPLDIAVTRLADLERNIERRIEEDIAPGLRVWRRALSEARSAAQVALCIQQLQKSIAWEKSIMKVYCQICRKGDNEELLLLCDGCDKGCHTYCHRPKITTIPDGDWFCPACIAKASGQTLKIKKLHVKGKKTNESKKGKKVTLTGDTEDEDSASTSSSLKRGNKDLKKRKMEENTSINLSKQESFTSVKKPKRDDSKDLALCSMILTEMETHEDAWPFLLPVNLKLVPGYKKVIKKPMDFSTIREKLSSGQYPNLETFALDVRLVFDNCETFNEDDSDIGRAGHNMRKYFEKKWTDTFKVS

SMILES	Potency
O=C(c1ccccc1F)N1CCC(c2nc3c(nnn3Cc3cccc(F)c3)c(=O)[nH]2)CC1	inactive
Cc1nnc(NCc2ccccc2)c2c1nnn2Cc1ccc(F)cc1	inactive
COc1ccc(Cl)cc1S(=O)(=O)N1CCC(c2ccncc2)CC1	inactive
Cc1ccc(CS(=O)(=O)c2ncc(Cl)c(C(=O)Nc3nnc(C)s3)n2)cc1	inactive
CNC(=O)C(=O)N/N=C/c1ccccn1	39.8 µM (active)
CCn1c2ccccc2c2cc(NC(=O)CNC)ccc21	56.2 µM (active)
Cc1nn(-c2ccccc2)c2c1C(c1cccc([N+](=O)[O-])c1)N(c1ccccc1)C(=O)N2 (stereo unspecified)	inactive
CC(NC(=O)c1cc(Sc2ccc(F)cc2F)nc2ccccc12)c1ccccc1 (stereo unspecified)	inactive
O=S(=O)(c1ccc(Cl)cc1)c1nnn2c1nc(NC1CCCC1)c1sccc12	inactive
Cn1c(=O)c2c(SCC(=O)N3CCc4ccccc43)nc(-c3ccc(Cl)cc3)nc2n(C)c1=O	inactive
CC(=O)c1sc(N2C(=O)c3oc4ccccc4c(=O)c3C2c2ccc(C)cc2)nc1C (stereo unspecified)	inactive
CN1C2CCC1/C(=C\c1ccccc1Cl)C(=O)/C2=C\c1ccccc1Cl	39.8 µM (active)
O=c1cc(Cn2nnc(-c3ccc(Cl)cc3)n2)nc2sccn12	inactive
N#Cc1nc(COc2ccc(-c3ccccc3)cc2)oc1NCc1cccnc1	11.2 µM (active)
CCN(CCCNC(=O)Cn1ncc2c3ccccc3n(C)c2c1=O)Cc1ccccc1	inactive
O=C(Nc1ccccc1Cl)N1CCC(CN2CCCC2)CC1	inactive
CCNS(=O)(=O)c1ccc(NC(=O)CSc2nc(-c3ccco3)cc(C(F)(F)F)n2)cc1	inactive
COc1cc([N+](=O)[O-])ccc1NC(=S)N1CCN(c2ccccn2)CC1	inactive
CC(=O)c1cc(C#N)c(SCC(=O)C(C)(C)C)nc1C	inactive
CCOc1ccc(C(NC(=O)c2cc(OC)c(OC)c(OC)c2)c2cc(Cl)c3cccnc3c2O)cc1 (stereo unspecified)	inactive
CC(C)(C)C1C/C(=C/c2ccco2)C(=O)/C(=C/c2ccco2)C1 (stereo unspecified)	25.1 µM (active)
CCCn1c2ccccc2c2cnn(CC(=O)NCCCOC(C)C)c(=O)c21	inactive
Cc1ccc(NC(=S)NCCc2ccc(Cl)cc2)c(C)c1	79.4 µM (active)
Cc1c(OC(C)C(=O)N[C@@H](Cc2ccccc2)C(=O)O)ccc2c3c(c(=O)oc12)CCCC3 (stereo partly specified)	inactive
S=C(NCCc1ccccc1)NCC1CCCO1 (stereo unspecified)	inactive
Cc1ccc(NC(=O)CSc2nc3ccccc3c3nc(CCn4cncc4C)nn23)cc1F	inactive

SMILES	Potency
COc1ccc(CNC(=O)COCc2cc(-c3cccs3)on2)cc1OC	inactive
Cc1nc2ccccn2c(=O)c1NC(=O)c1c(F)cccc1F	inactive
CN(C)S(=O)(=O)N1CCN(c2ccc([N+](=O)[O-])cc2)CC1	inactive
CCCC(=O)Nc1cc2nn(-c3ccccc3)nc2cc1C	inactive
COC(C(=O)Nc1ccc(C(C)=O)cc1)c1ccccc1 (stereo unspecified)	inactive
Cc1ccc(Cl)cc1NC(=O)CCS(=O)(=O)c1ccc(Br)s1	inactive
COc1ccccc1C(=O)NCCn1cc(SCc2ccccc2Cl)c2ccccc21	inactive
CCOC(=O)c1ccc(NC(=O)c2ncn(-c3ccccc3)n2)cc1	inactive
CCOc1ccccc1C(=O)NC1(C(F)(F)F)NC(=O)N(CCc2ccc(OC)c(OC)c2)C1=O (stereo unspecified)	inactive
CCN(CC)C(=O)CSc1nc2ccsc2c(=O)n1Cc1ccccc1Cl	inactive
CC(=O)NC(Cc1c[nH]c2ccccc12)C(=O)NCCc1ccccc1 (stereo unspecified)	inactive
COc1ccc(/C=C/c2noc(-c3ccccc3O)n2)cc1OC	inactive
CCOC(=O)c1c(C)[nH]c(C)c1S(=O)(=O)N1CCC(C(=O)Nc2ccc(C)c(Cl)c2)CC1	inactive
COc1ccc(/C=C2/C(=O)N(c3ccccc3)N=C2C)c(OC)c1	11.2 µM (active)
Cc1ccc(NC(=O)CSc2cccc3cccnc23)c(C)c1	inactive
CCOC(=O)CCCNC(=O)COC(=O)/C=C/c1ccc2c(c1)OCO2	inactive
COc1ccc(NC(=O)[C@H](NC(=O)[C@@H]2Cc3ccccc3CN2)c2ccccc2)cc1	inactive
CCCCCn1c(=O)[nH]c2cc(C(=O)Nc3cc(C)cc(C)c3)ccc2c1=O	inactive
CN=C1C=C/C(=N/N=c2\ccn(O)cc2C)C=C1C	35.5 µM (active)
Cn1c(COc2ccccc2C(C)(C)C)nc2ccccc21	inactive
Cc1ccc(-c2nc(SCc3ccc(Br)cc3)n3[nH]c(=O)cc3n2)cc1	79.4 µM (active)
Cc1cccc(N2CCN(C(=O)CCSCc3ccccc3F)CC2)c1C	inactive
COc1ccccc1N1CCN(Cc2ccc(OC)c3ccccc23)CC1	28.2 µM (active)
CC(=O)c1cc(-c2ccccc2)n(CC(=O)NC2CCCCC2)c1C	inactive
COc1cccc(CNC(=O)C(=O)NCC(c2cccs2)S(=O)(=O)c2ccccc2)c1 (stereo unspecified)	inactive
